# Assay results published in the supplement of paper PMC13380429.
# Columns and labels:
# [1] = test system: Vero E6 infected with SARS-CoV-2; test: inhibition of SARS-CoV-2 cytopathic effect; higher = more antiviral protection, active = above 15; details: 48 h
# [2] = test system: Vero E6 infected with SARS-CoV-2; test: morphology score (similarity to uninfected cells); higher = more like uninfected cells; details: 24 h
# [3] = test system: Vero E6 infected with SARS-CoV-2; test: SARS-CoV-2 infection rate relative to infected DMSO; higher = more infection, active = 60 or less; details: 24 h
SMILES,inhibition of SARS-CoV-2 cytopathic effect ([1]; 1 nM),inhibition of SARS-CoV-2 cytopathic effect ([1]; 8.33 nM),inhibition of SARS-CoV-2 cytopathic effect ([1]; 100 nM),inhibition of SARS-CoV-2 cytopathic effect ([1]; 833.33 nM),inhibition of SARS-CoV-2 cytopathic effect ([1]; 10000 nM),morphology score [2],SARS-CoV-2 infection rate [3]
C=CC[C@]1(O)CC[C@H]2[C@@H]3CCC4=CC(=O)CCC4=C3C=C[C@@]21C [altrenogest],-0.68% (inactive),-1.12% (inactive),-0.94% (inactive),0.13% (inactive),4.81% (inactive),–,–
C[C@]12CC[C@H](O)C[C@H]1CC[C@@H]1[C@@H]2CC[C@]2(C)[C@@H](c3ccc(=O)oc3)C[C@H]3O[C@]132 [resibufogenin] (10 µM),–,–,–,–,–,-0.241,110% (inactive)
C[n+]1ccc(C(=O)NCc2ccccc2)cc1 [enisamium-iodide],-0.64% (inactive),7.37% (inactive),-0.6% (inactive),4.79% (inactive),0.11% (inactive),–,–
Cl[C@H]1[C@H](Cl)[C@@H](Cl)[C@@H](Cl)[C@H](Cl)[C@H]1Cl [lindane],-2.48% (inactive),-1.41% (inactive),-0.79% (inactive),–,–,–,–
O=C(NC(NC(=S)Nc1ccc(F)c([N+](=O)[O-])c1)C(Cl)(Cl)Cl)C(c1ccccc1)c1ccccc1 (stereo unspecified),-2.82% (inactive),-2.75% (inactive),0.28% (inactive),-7.06% (inactive),-5.53% (inactive),–,–
O=[N+]([O-])c1cc([As](=O)(O)O)ccc1O [roxarsone],-3.44% (inactive),-2.76% (inactive),-4.83% (inactive),–,–,–,–
O=C([O-])c1ccccc1-c1c2cc(Br)c(=O)cc-2oc2[c]([Hg+])c([O-])c(Br)cc12.[Na+].[Na+].[OH-] [merbromin],-11.2% (inactive),-13.3% (inactive),-11.5% (inactive),–,–,–,–
CC(=O)[O][Hg][c]1ccccc1 [phenylmercuric-acetate],-1.11% (inactive),-1.71% (inactive),-0.22% (inactive),–,–,–,–
Cc1ccc2c(Cl)cc(Cl)c(O)c2n1 [chlorquinaldol],-1.39% (inactive),-0.32% (inactive),-1.09% (inactive),-1.86% (inactive),0.43% (inactive),–,–
Clc1ccc2c(c1)CCc1cccnc1C2=C1CCNCC1 [desloratadine],5.47% (inactive),2% (inactive),3.51% (inactive),-0.44% (inactive),-5.42% (inactive),–,–
CCC1(c2ccccc2)C(=O)NCNC1=O [primidone],0.5% (inactive),-0.36% (inactive),-1.1% (inactive),0.53% (inactive),1.81% (inactive),–,–
Oc1ccc(-c2nc(-c3ccc(F)cc3)c(-c3ccncc3)[nH]2)cc1,0.33% (inactive),1.64% (inactive),-1.29% (inactive),2.83% (inactive),8.91% (inactive),–,–
CCC(CC)[C@H](NC(C)=O)[C@@H]1[C@H](O)[C@@H](C(=O)O)C[C@H]1NC(=N)N [peramivir],-2.46% (inactive),-0.07% (inactive),0.34% (inactive),0.01% (inactive),-0.82% (inactive),–,–
C#Cc1cccc(Nc2ncnc3cc4c(cc23)OCCOCCOCCO4)c1 [icotinib] (0.833333 µM),–,–,–,–,–,-0.00998,117% (inactive)
